Measured values reported in PubChem BioAssay (NCATS).
Records with an inconclusive call do not appear. Values without a mark were called inactive. The source made the active and inactive calls. Calls come from the whole dose curve; as a rule, active = well fitted inhibition curve with a large enough effect; inconclusive = small, poorly fitted or top-dose-only effect; inactive = no such curve, though single readings can be large or run the other way.

What follows are compounds tested on Zika virus NS2B-NS3 protease (unlinked) (assay: Optimization of GU AMC qHTS for Zika virus inhibitors: Unlinked NS2B-NS3 protease assay (AID 1347151; note: nearly all actives have a fitted effect of over 80% in size;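 for activity change, negative = inhibition: 0% = no-inhibitor control and -100% = no-enzyme control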)). Details: recombinant ZIKV NS2B-NS3 protease, fluorogenic AMC substrate; series mostly up to 52.5 µM; activity change, negative = inhibition: at the top concentration.
Summary of the method: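 Fluorescence read-out (340 nm ex / 450 nm em) of AMC peptide cleavage, taken immediately and after 15 min at room temperature (~20% conversion). Enzyme was the unlinked NS2B–NS3 complex at 25 nM in Tris pH 8.0 buffer.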
Potency is the fitted concentration of half-maximal effect.

Question: How did the “activity change, negative = inhibition” value turn out when `CCN(CC)CCn1c(=O)c(Cc2ccc(OC)cc2)nc2ccccc21` was run?
Answer: -10.3%

Question: How did the Potency turn out when `CNC(=O)c1cc(Oc2ccc(NC(=O)Nc3ccc(Cl)c(C(F)(F)F)c3)cc2)ccn1` was run?
Answer: 9.87 µM (active)

Question: How did the “activity change, negative = inhibition” value turn out when `CCN(CC)CC#CCOC(=O)C(O)(c1ccccc1)C1CCCCC1` (configuration not stated) was run?
Answer: -1.66%

Question: Which “activity change, negative = inhibition” value does the source give for `O=C(O)C1CCCN(CCC=C(c2ccccc2)c2ccccc2)C1` (configuration not stated) here?
Answer: -0.379%

Question: For `Cc1ccc(S(=O)(=O)N[C@@H](Cc2ccccc2)C(=O)CCl)cc1`, which “activity change, negative = inhibition” value is on record?
Answer: -11.3%

Question: With `CCN1CCCC1CNC(=O)c1cc(S(N)(=O)=O)ccc1OC` (configuration not stated) as the compound, how does the “activity change, negative = inhibition” value read?
Answer: 5.57%

Question: For `COC(=O)Nc1nc2ccc(C(=O)c3ccccc3)cc2[nH]1`, which “activity change, negative = inhibition” value is on record?
Answer: -10.1%

Question: How did the “activity change, negative = inhibition” value turn out when `CCCCS(=N)(=O)CCC(N)C(=O)O` (configuration not stated) was run?
Answer: 9.94%

Question: Which “activity change, negative = inhibition” value does the source give for `CC(=O)[C@H]1CC[C@H]2[C@@H]3CCC4=CC(=O)CC[C@]4(C)[C@H]3CC[C@]12C` here?
Answer: -5.14%

Question: How did the Potency turn out when `OCc1ccc(-c2nn(Cc3ccccc3)c3ccccc23)o1` was run?
Answer: 23.8 µM (active)

Question: `Nc1nc(N)c2nc(CNc3ccc(C(=O)NC(CCC(=O)O)C(=O)O)cc3)cnc2n1` (configuration not stated) was tested. Which Potency did it give?
Answer: 26.7 µM (active)

Question: For `CC1=C(C(=O)O)N2C(=O)[C@@H](NC(=O)C(N)c3ccccc3)[C@H]2SC1` (some centres not stated), which “activity change, negative = inhibition” value is on record?
Answer: -0.234%
